# Among all 1,000 compounds or so, about 230 (23%) were called active. Roughly 1% stayed inconclusive and do not appear here. Some of the results follow. Entries with a potency or affinity are not part of this list. A number with no mark means an inactive call. How the calls were made is not given here.
# Target: Long-chain-fatty-acid--AMP ligase FadD28 (Mycobacterium tuberculosis (strain ATCC 25618 / H37Rv)) (UniProt P9WQ59)
# Test: inhibitors of FadD28 bisubstrate probe binding, dose response, biochemical, fluorescence polarization, cherry-pick (AID 624273)
# Settings: series mostly up to 50 µM; activity change, negative = inhibition: at the top concentration
# Long-chain-fatty-acid--AMP ligase FadD28 (Mycobacterium tuberculosis (strain ATCC 25618 / H37Rv)), sequence (P9WQ59 whole entry, looked up): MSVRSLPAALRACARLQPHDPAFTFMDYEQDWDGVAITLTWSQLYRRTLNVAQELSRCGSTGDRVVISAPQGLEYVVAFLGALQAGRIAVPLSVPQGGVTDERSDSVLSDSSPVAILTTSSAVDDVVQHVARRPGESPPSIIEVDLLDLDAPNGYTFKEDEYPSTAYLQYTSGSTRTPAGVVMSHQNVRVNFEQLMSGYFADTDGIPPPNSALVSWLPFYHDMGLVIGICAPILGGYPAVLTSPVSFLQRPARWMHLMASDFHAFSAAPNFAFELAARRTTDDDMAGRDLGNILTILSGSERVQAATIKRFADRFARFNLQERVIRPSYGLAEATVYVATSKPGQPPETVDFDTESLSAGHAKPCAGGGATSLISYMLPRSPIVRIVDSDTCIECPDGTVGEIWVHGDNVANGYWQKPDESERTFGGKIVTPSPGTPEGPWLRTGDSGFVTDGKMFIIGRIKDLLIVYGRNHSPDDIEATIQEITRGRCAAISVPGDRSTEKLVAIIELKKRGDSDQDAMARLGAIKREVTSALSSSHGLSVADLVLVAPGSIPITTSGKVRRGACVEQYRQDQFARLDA
row,Structure (SMILES),"activity change, negative = inhibition"
1,CC(=O)Nc1cnc(-c2ccc(O)cc2C)cn1,1.39%
2,CCOc1ccc(CNC(=O)CCc2cn(C)c3ccccc23)cc1OC,-4.76%
3,O=C(c1cc2cc(F)ccc2[nH]1)N1CCc2ccccc2C1,-16.4%
4,COc1ccc(-c2coc3c(C(=O)Nc4cccc(C(C)=O)c4)cccc23)c(C)c1,-0.536%
5,COc1ccc(NC(=O)c2ccccc2NS(C)(=O)=O)cc1OC,-3.77%
6,CCN(CC(=O)Nc1c(F)cccc1F)C(=O)Cc1ccccc1,-2.25%
7,N#CC1=C(N)OC2=C(C(=O)CCC2)C1c1cc2c(cc1Cl)OCO2 (stereo unspecified),-6.31%
8,COc1ccc(-c2coc3cc(O[C@@H]4O[C@H](CO)[C@@H](O)[C@H](O)[C@H]4O)ccc3c2=O)cc1,-3.03%
9,Cc1ccc(OCc2n[nH]c(=S)n2-c2ccc(Br)cc2)cc1,-6.22%
10,Cc1ccc2c(c1)N(C(=O)NC1CCCCC1)C(C)(C)CC2C (stereo unspecified),-2.78%
11,Cc1cc(NCC(=O)Nc2ccc(C)c(S(=O)(=O)N3CCOCC3)c2)ccc1Br,-7.05%
12,COc1cc([N+](=O)[O-])ccc1NC(=S)NC(=O)CC(C)(C)C,-11.9%
13,COc1ccc(S(=O)(=O)N2CCCCCC2)cc1NC(=O)c1ccccc1S(C)(=O)=O,-4.29%
14,Cc1ccc(NC(=O)COC(=O)c2cccc(OC(F)F)c2)cc1S(=O)(=O)N1CCCCC1,-4.36%
15,O=C(Nc1ccc(NC(=O)c2cc([N+](=O)[O-])ccc2N2CCOCC2)cc1)c1cccs1,-10.1%
16,COc1ccc(-n2nnnc2SCC(=O)Nc2ccccc2N2CCOCC2)cc1OC,-5.58%
17,Cc1ccc(C(=O)N2CCCC2)cc1S(=O)(=O)N1CCOCC1,-10.9%
18,O=C(c1cc(COc2ccc3c(c2)CCCC3)on1)N1CCCC1,-13.7%
19,O=C(c1cccc(C(F)(F)F)c1)N1CCN(CCc2ccccc2)CC1,3.31%
20,Cc1[nH]n(-c2ccc(Cl)cc2)c(=O)c1C=Nc1ccc(S(=O)(=O)N2CCOCC2)cc1,-0.291%
21,O=C(Cn1cc(S(=O)(=O)Cc2cccc([N+](=O)[O-])c2)c2ccccc21)N1CCOCC1,-3.46%
22,COC(=O)c1cc(S(=O)(=O)Nc2ccsc2C(=O)OC)oc1C,-7.11%

row,Structure (SMILES),"activity change, negative = inhibition"
1,Cc1nnc(SCC(=O)Nc2ccc(F)cc2)n(N)c1=O,-5.63%
2,O=C1/C(=C/c2ccco2)SC(=S)N1CCC(=O)N1CCCCC1CCO (stereo unspecified),-10.4%
3,N#Cc1ccccc1NC(=O)CNc1ccc(Cl)c(C(F)(F)F)c1,-2.52%
4,COc1cc2c(cc1OC)C(=O)C(Br)CC2 (stereo unspecified),-9.76%
5,O=C(O)CSC(C(=O)Nc1ccc(C(F)(F)F)cc1)c1ccccc1 (stereo unspecified),-8.44%
6,COCc1[nH][nH]c(=O)c1C=Nc1ccc(C(F)(F)F)cc1,-12.3%
7,NS(=O)(=O)c1ccc(NC(=O)c2ccc3c(c2)OCO3)cc1,-3.68%
8,Cc1nonc1C(=O)N/N=C/c1ccc([N+](=O)[O-])o1,-12.6%
9,COC(=O)[C@]1(Cc2ccccc2)N[C@H](CN(C)S(=O)(=O)c2ccc(-c3ccccc3)cc2)[C@@H]2C(=O)N(C)C(=O)[C@@H]21,-27.4%
10,COc1cccc(CN(C)C(=O)CC2C(=O)NCCN2C2Cc3ccccc3C2)c1 (stereo unspecified),1.96%
11,COc1cc(/C=C/c2ccc3cccc(O)c3n2)cc(OC)c1OC,-5.24%
12,Cc1ccn2c(Nc3ccccc3C)c(-c3ccccn3)nc2c1,-4.56%
13,Cc1nn(Cc2ccc(F)cc2)c2sc(C(=O)Nc3ccccc3N3CCOCC3)cc12,-3.07%
14,O=C1CCCC(=NNC(=O)c2cc3ccccc3cc2O)C1,3.46%
15,O=C(O)CCC(=O)Nc1ccc(C(=O)OCC(=O)c2ccc(Cl)cc2)cc1,-18.5%
16,O=C(Nc1cccc([N+](=O)[O-])c1)NC1CCCCCCC1,-11.6%
17,Cn1nc(CC(=O)NC2CCCCCCCCCCC2)c2ccccc2c1=O,-3.2%
18,FC(F)Sc1ccc(NC(=S)NCc2ccccc2)cc1,-12.6%
19,O=C(COC(=O)c1nc(Cl)ccc1Cl)NCc1ccccc1,-10.5%
20,CCCC(C(=O)NCCC(C)C)N(Cc1ccccc1)C(=O)c1snc(C(N)=O)c1N (stereo unspecified),-8.21%
21,O=S(=O)(CCN1CCN(c2ccccc2O)CC1)c1cc(Cl)ccc1Cl,-5.55%
22,COc1ccc(NC(=O)Nc2ccc3c(c2)C(=O)N([C@@H](C)CO)C[C@@H](C)[C@@H](CN(C)S(=O)(=O)c2cccs2)O3)cc1,-15.6%

row,Structure (SMILES),"activity change, negative = inhibition"
1,O=C(NN=Cc1ccc(N(CCCl)CCCl)cc1)c1cccnc1,-10.7%
2,CCN(CC)c1ccc(NC(=O)Nc2ccc(C(C)=O)cc2)cc1,-9.89%
3,COc1ccc(Cl)cc1C(=O)Nn1c(-c2cccs2)nc2ccccc2c1=O,-10.4%
4,O=C(Nc1ccc(F)cc1F)NC1CCCCCCC1,-10.6%
5,CCOc1ccc(NC(=O)Cn2sc3nc(C)cc(C)c3c2=O)cc1,1.98%
6,CCOc1ccc(N=C2SC(C(=O)Nc3ccccc3C#N)C(N)=C2C(=O)Nc2ccc(Cl)cc2)cc1 (stereo unspecified),-2.7%
7,c1ccc(-c2cc(-c3ccccc3)on2)cc1,-4.78%
8,CCCCC(=O)Nc1cc([N+](=O)[O-])ccc1Cl,-3.25%
9,N#Cc1ccc(NCCc2ccccn2)c([N+](=O)[O-])c1,-4.35%
10,CCS(=O)(=O)c1ncc(Cl)c(C(=O)Nc2ccc(S(=O)(=O)N3CCC(C)CC3)cc2)n1,-3.68%
11,CC12CCC(C(=O)NCCCn3ccnc3)(OC1=O)C2(C)C (stereo unspecified),0.92%
12,c1ccc2cc(OCCCn3ccnc3)ccc2c1,4.08%
13,Cc1nn(CC(=O)NCc2ccco2)c(C)c1[N+](=O)[O-],-5.9%
14,CC(C)(C)c1ccc(Cn2nnc3c(=O)[nH]c(C4CCCN(C(=O)c5cccs5)C4)nc32)cc1 (stereo unspecified),1.02%
15,COc1ccc(N=C2NC(=O)/C(=C\C=C\c3ccco3)S2)cc1,-9.1%
16,CCN(C(=O)c1cc(OC)c(OC)c(OC)c1)C1CCCCC1,-8.5%
17,CCc1cccc2c(C(=O)COC(=O)[C@@H]3CC(O)CN3S(=O)(=O)c3ccccc3[N+](=O)[O-])c[nH]c12 (stereo partly specified),-1.47%
18,CCc1cccc2c(C(=O)COC(=O)c3ccccc3)c[nH]c12,-7.51%
19,COc1ccc(C(C)=O)cc1COC(=O)c1cnc(C)cn1,-0.706%
20,O=C(c1cc2cc(Br)ccc2oc1=O)N1CCCC1,-5.4%
21,CC(C)CCOc1ccc(C(=O)N2CCCC2C(=O)O)cc1 (stereo unspecified),-7.21%
22,C[C@@H]1CN([C@H](C)CO)C(=O)c2cc(NC(=O)Nc3ccc(C(F)(F)F)cc3)ccc2O[C@H]1CN(C)S(=O)(=O)c1cccs1,-6.05%

row,Structure (SMILES),"activity change, negative = inhibition"
1,Cc1ccc(S(=O)(=O)Nc2ccc(O)c3ccccc23)c(C)c1,-15.6%
2,Cc1noc(/C=C/N(C)C)c1S(=O)(=O)N1CCCC(C(=O)NC2CCCCC2C)C1 (stereo unspecified),-7.62%
3,CCOC(=O)c1cccc(P(=O)(C(C)(C)C)C(C)(C)C)c1,1.89%
4,C=CC(COCc1ccccc1)N(C(=O)OC(C)(C)C)S(=O)(=O)c1ccccc1Br (stereo unspecified),0.184%
5,C=CCC12C=C(OC)C(=O)OC(OC)(C1O)[C@H](c1ccc3c(c1)OCO3)[C@H]2C (stereo partly specified),-8.23%
6,CCC1(CC)NC(=O)N(CC(=O)Nc2ccc(OCc3ccccc3)cc2)C1=O,-6.91%
7,Cc1ccc(S(=O)(=O)NCC(=O)OCC(=O)N2CCN(C(=O)c3ccco3)CC2)cc1C,-6.55%
8,CCc1cc(C(=O)O)c(NC(=O)C(c2ccccc2)c2ccccc2)s1,-0.982%
9,CN1c2ccsc2C(O)=C(C(=S)Nc2ccc(F)c(Cl)c2)S1(=O)=O,-7.32%
10,CC1(C)Cc2ccccc2C(=NCCCC(=O)O)N1,-2.17%
11,Oc1c(Cl)cc(Cl)cc1/C=N/NC(=S)NC1CC2C=CC1C2 (stereo unspecified),-13.8%
12,CCCSc1ncc(Cl)c(C(=O)Nc2ccc(S(=O)(=O)N3CC(C)OC(C)C3)cc2)n1 (stereo unspecified),-0.797%
13,C=CCC[C@@H](Cc1ccc(F)cc1)C(=O)OC[C@@H](NC(=O)[C@@H](CC=C)CC(=O)N(CCO)Cc1ccccc1)c1ccccc1,2.84%
14,O=C(Nc1ccccc1F)NC1CCCCCCC1,-18.2%
15,COC(=O)CN(c1ccc(OC)cc1)S(=O)(=O)c1ccc(OC)c(OC)c1,0.952%
16,COC(=O)C1=C(c2ccc3ccccc3c2)C[C@@H]2CC[C@H]1N2C(=O)N1CCC(O)CC1,-1.57%
17,N=c1c(C(=O)NCc2ccco2)cc2c(=O)n3ccccc3nc2n1Cc1ccccc1,-1.35%
18,COC(=O)CCC(=O)N1CCCC(CO)(Cc2ccccc2F)C1 (stereo unspecified),-0.525%
19,O=C(O)C1Sc2[nH]c(=O)sc2C2c3ccc(O)cc3OC(=O)C12 (stereo unspecified),-16.8%
20,O=C(NC(NC(=S)Nc1c(Cl)cccc1Cl)C(Cl)(Cl)Cl)OCc1ccccc1 (stereo unspecified),8.05%

# From PubChem BioAssay AID624273 (Broad Institute, 2012)
